Assay results from paper PMC11006913.
Changes are numbered by the printed parent chain.

How the values were obtained:
Assay in all cases: PBM; 200 nM protein, PBS
Conditions in all cases: dsDNA, one strand shown
VENTX [1] = biological target: T1, VENTX (Homo sapiens, UniProt O95231 78-163, R121Q)
T1 sequence: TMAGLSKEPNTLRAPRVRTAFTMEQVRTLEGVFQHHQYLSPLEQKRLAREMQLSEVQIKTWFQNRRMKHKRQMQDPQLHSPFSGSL

SIX6 [2] = biological target: T2, SIX6 (Homo sapiens, UniProt O95475 114-200, L167I)
T2 sequence: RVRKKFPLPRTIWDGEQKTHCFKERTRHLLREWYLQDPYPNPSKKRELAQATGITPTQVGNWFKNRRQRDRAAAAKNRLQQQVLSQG

VENTX [3] = biological target: T3, VENTX (Homo sapiens, UniProt O95231 78-163)
T3 sequence: T1 sequence with Q44R

SIX6 [4] = biological target: T4, SIX6 (Homo sapiens, UniProt O95475 114-200, L143V)
T4 sequence: T2 sequence with L30V, I54L

SIX6 [5] = biological target: T5, SIX6 (Homo sapiens, UniProt O95475 114-200, H141N)
T5 sequence: T2 sequence with H28N, I54L

SIX6 [6] = biological target: T6, SIX6 (Homo sapiens, UniProt O95475 114-200, T165P)
T6 sequence: T2 sequence with T52P, I54L

VENTX [7] = biological target: T7, VENTX (Homo sapiens, UniProt O95231 78-163, Y115F)
T7 sequence: T1 sequence with Y38F, Q44R

SIX6 [8] = biological target: T8, SIX6 (Homo sapiens, UniProt O95475 114-200, L167M)
T8 sequence: T2 sequence with I54M

SIX6 [9] = biological target: T9, SIX6 (Homo sapiens, UniProt O95475 114-200, L143M)
T9 sequence: T2 sequence with L30M, I54L

SIX6 [10] = biological target: T10, SIX6 (Homo sapiens, UniProt O95475 114-200, L143I)
T10 sequence: T2 sequence with L30I, I54L

SIX6 [11] = biological target: T11, SIX6 (Homo sapiens, UniProt O95475 114-200, T165G)
T11 sequence: T2 sequence with T52G, I54L

SIX6 [12] = biological target: T12, SIX6 (Homo sapiens, UniProt O95475 114-200, T139Q)
T12 sequence: T2 sequence with T26Q, I54L

SIX6 [13] = biological target: T13, SIX6 (Homo sapiens, UniProt O95475 114-200, T165A)
T13 sequence: T2 sequence with T52A, I54L

SIX6 [14] = biological target: T14, SIX6 (Homo sapiens, UniProt O95475 114-200, L167V)
T14 sequence: T2 sequence with I54V

SIX6 [15] = biological target: T15, SIX6 (Homo sapiens, UniProt O95475 114-200)
T15 sequence: T2 sequence with I54L

SIX6 [16] = biological target: T16, SIX6 (Homo sapiens, UniProt O95475 114-200, T165I)
T16 sequence: T2 sequence with T52I, I54L

HOXC9 [17] = biological target: HOXC9 (Homo sapiens, UniProt P31274 178-260, K195R)
HOXB6 [18] = biological target: HOXB6 (Homo sapiens, UniProt P17509 132-218, K202E)
HOXC9 [19] = biological target: HOXC9 (Homo sapiens, UniProt P31274 178-260)
HOXC9 [20] = biological target: HOXC9 (Homo sapiens, UniProt P31274 178-260, R193K)
HOXC9 [21] = biological target: HOXC9 (Homo sapiens, UniProt P31274 178-260, R222W)
HOXA4 [22] = biological target: HOXA4 (Homo sapiens, UniProt Q00056 201-287, W262F)
HOXB6 [23] = biological target: HOXB6 (Homo sapiens, UniProt P17509 132-218)
VAX1 [24] = biological target: VAX1 (Homo sapiens, UniProt Q5SQQ9 86-172)
VAX1 [25] = biological target: VAX1 (Homo sapiens, UniProt Q5SQQ9 86-172, T142I)
VAX1 [26] = biological target: VAX1 (Homo sapiens, UniProt Q5SQQ9 86-172, K157R)
HOXA4 [27] = biological target: HOXA4 (Homo sapiens, UniProt Q00056 201-287, W262R)
HOXA4 [28] = biological target: HOXA4 (Homo sapiens, UniProt Q00056 201-287, R217L)
HOXD13 [29] = biological target: HOXD13 (Homo sapiens, UniProt P35453 263-343, T313R)
NKX2-6 [30] = biological target: T17, NKX2-6 (Homo sapiens, UniProt A6NCS4 118-204)
T17 sequence: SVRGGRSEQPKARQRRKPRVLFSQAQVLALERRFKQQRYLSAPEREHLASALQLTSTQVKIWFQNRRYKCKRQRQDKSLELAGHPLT

HOXD13 [31] = biological target: HOXD13 (Homo sapiens, UniProt P35453 263-343)
HOXA4 [32] = biological target: HOXA4 (Homo sapiens, UniProt Q00056 201-287)
HOXD13 [33] = biological target: HOXD13 (Homo sapiens, UniProt P35453 263-343, T313A)
NKX2-6 [34] = biological target: T18, NKX2-6 (Homo sapiens, UniProt A6NCS4 118-204, F151L)
T18 sequence: T17 sequence with F34L

Sequence of HOXA4 (Homo sapiens, UniProt Q00056 201-287, W262F) (Q00056 201-287 W262F): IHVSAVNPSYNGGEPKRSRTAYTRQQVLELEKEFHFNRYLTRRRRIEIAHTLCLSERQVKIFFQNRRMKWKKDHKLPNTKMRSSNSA
Sequence of HOXC9 (Homo sapiens, UniProt P31274 178-260, R222W) (P31274 178-260 R222W): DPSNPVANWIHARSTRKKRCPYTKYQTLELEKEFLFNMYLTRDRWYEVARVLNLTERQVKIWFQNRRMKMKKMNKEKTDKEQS
Sequence of HOXA4 (Homo sapiens, UniProt Q00056 201-287, W262R) (Q00056 201-287 W262R): as the sequence (Q00056 201-287 W262F) above, with F62R counted along it
Sequence of HOXC9 (Homo sapiens, UniProt P31274 178-260, K195R) (P31274 178-260 K195R): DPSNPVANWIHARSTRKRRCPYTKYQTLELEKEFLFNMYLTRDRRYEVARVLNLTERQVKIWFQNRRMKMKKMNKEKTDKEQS
Sequence of HOXC9 (Homo sapiens, UniProt P31274 178-260) (P31274 178-260): as the sequence (P31274 178-260 R222W) above, with W45R counted along it
Sequence of HOXA4 (Homo sapiens, UniProt Q00056 201-287) (Q00056 201-287): as the sequence (Q00056 201-287 W262F) above, with F62W counted along it
Sequence of HOXA4 (Homo sapiens, UniProt Q00056 201-287, R217L) (Q00056 201-287 R217L): as the sequence (Q00056 201-287 W262F) above, with R17L, F62W counted along it
Sequence of HOXC9 (Homo sapiens, UniProt P31274 178-260, R193K) (P31274 178-260 R193K): as the sequence (P31274 178-260 R222W) above, with R16K, W45R counted along it
Sequence of HOXB6 (Homo sapiens, UniProt P17509 132-218, K202E) (P17509 132-218 K202E): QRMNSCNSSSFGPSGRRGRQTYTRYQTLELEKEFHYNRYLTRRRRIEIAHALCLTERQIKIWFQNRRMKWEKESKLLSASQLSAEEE
Sequence of VAX1 (Homo sapiens, UniProt Q5SQQ9 86-172, T142I) (Q5SQQ9 86-172 T142I): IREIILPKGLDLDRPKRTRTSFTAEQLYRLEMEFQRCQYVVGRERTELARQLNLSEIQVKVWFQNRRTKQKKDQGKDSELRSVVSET
Sequence of HOXD13 (Homo sapiens, UniProt P35453 263-343, T313A) (P35453 263-343 T313A): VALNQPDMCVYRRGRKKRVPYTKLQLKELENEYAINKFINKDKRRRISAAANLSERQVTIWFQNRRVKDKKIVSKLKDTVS
Sequence of HOXD13 (Homo sapiens, UniProt P35453 263-343) (P35453 263-343): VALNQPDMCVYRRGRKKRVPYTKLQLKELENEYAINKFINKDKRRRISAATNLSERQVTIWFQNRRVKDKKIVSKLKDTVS
Sequence of HOXD13 (Homo sapiens, UniProt P35453 263-343, T313R) (P35453 263-343 T313R): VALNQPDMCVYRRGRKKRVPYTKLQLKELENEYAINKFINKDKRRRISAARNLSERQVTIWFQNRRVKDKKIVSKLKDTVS
Sequence of VAX1 (Homo sapiens, UniProt Q5SQQ9 86-172, K157R) (Q5SQQ9 86-172 K157R): as the sequence (Q5SQQ9 86-172 T142I) above, with I57T, K72R counted along it
Sequence of HOXB6 (Homo sapiens, UniProt P17509 132-218) (P17509 132-218): as the sequence (P17509 132-218 K202E) above, with E71K counted along it
Sequence of VAX1 (Homo sapiens, UniProt Q5SQQ9 86-172) (Q5SQQ9 86-172): as the sequence (Q5SQQ9 86-172 T142I) above, with I57T counted along it

**Q.** How did the binding signal (VENTX [1]) turn out when AATGATAC was run?
**A.** The binding signal was 9.95 upbm affinity estimate (log intensity, higher = more binding, comparable within an allelic series).

**Q.** And the binding signal (SIX6 [2])?
**A.** Its binding signal is 11.5 upbm affinity estimate (log intensity, higher = more binding, comparable within an allelic series).

**Q.** And the binding signal (VENTX [3])?
**A.** The binding signal was 10.2 upbm affinity estimate (log intensity, higher = more binding, comparable within an allelic series).

**Q.** And the binding signal (SIX6 [4])?
**A.** The binding signal was 10.6 upbm affinity estimate (log intensity, higher = more binding, comparable within an allelic series).

**Q.** What about the binding signal (SIX6 [5]) of the same sequence?
**A.** Its binding signal is 11.5 upbm affinity estimate (log intensity, higher = more binding, comparable within an allelic series).

**Q.** What about the binding signal (SIX6 [6]) of the same sequence?
**A.** The binding signal was 10.1 upbm affinity estimate (log intensity, higher = more binding, comparable within an allelic series).

**Q.** And the binding signal (VENTX [7])?
**A.** Its binding signal is 9.98 upbm affinity estimate (log intensity, higher = more binding, comparable within an allelic series).

**Q.** What about the binding signal (SIX6 [8]) of the same sequence?
**A.** The binding signal was 11 upbm affinity estimate (log intensity, higher = more binding, comparable within an allelic series).

**Q.** And the binding signal (SIX6 [9])?
**A.** Its binding signal is 11.3 upbm affinity estimate (log intensity, higher = more binding, comparable within an allelic series).

**Q.** What about the binding signal (SIX6 [10]) of the same sequence?
**A.** The binding signal was 10.6 upbm affinity estimate (log intensity, higher = more binding, comparable within an allelic series).

**Q.** And the binding signal (SIX6 [11])?
**A.** Its binding signal is 11.5 upbm affinity estimate (log intensity, higher = more binding, comparable within an allelic series).

**Q.** What about the binding signal (SIX6 [12]) of the same sequence?
**A.** The binding signal was 11.3 upbm affinity estimate (log intensity, higher = more binding, comparable within an allelic series).

**Q.** What about the binding signal (SIX6 [13]) of the same sequence?
**A.** The binding signal was 11.4 upbm affinity estimate (log intensity, higher = more binding, comparable within an allelic series).

**Q.** What about the binding signal (SIX6 [14]) of the same sequence?
**A.** Its binding signal is 11.3 upbm affinity estimate (log intensity, higher = more binding, comparable within an allelic series).

**Q.** And the binding signal (SIX6 [15])?
**A.** The binding signal was 11.2 upbm affinity estimate (log intensity, higher = more binding, comparable within an allelic series).

**Q.** What about the binding signal (SIX6 [16]) of the same sequence?
**A.** Its binding signal is 11.3 upbm affinity estimate (log intensity, higher = more binding, comparable within an allelic series).

**Q.** Which binding signal (VENTX [1]) does the source give for AGTTAATG here?
**A.** Its binding signal is 11.5 upbm affinity estimate (log intensity, higher = more binding, comparable within an allelic series).

**Q.** What about the binding signal (HOXC9 [17]) of the same sequence?
**A.** Its binding signal is 12.5 upbm affinity estimate (log intensity, higher = more binding, comparable within an allelic series).

**Q.** And the binding signal (VENTX [3])?
**A.** The binding signal was 12.4 upbm affinity estimate (log intensity, higher = more binding, comparable within an allelic series).

**Q.** And the binding signal (VENTX [7])?
**A.** Its binding signal is 11.4 upbm affinity estimate (log intensity, higher = more binding, comparable within an allelic series).

**Q.** And the binding signal (HOXB6 [18])?
**A.** The binding signal was 9.94 upbm affinity estimate (log intensity, higher = more binding, comparable within an allelic series).

**Q.** And the binding signal (HOXC9 [19])?
**A.** Its binding signal is 12.5 upbm affinity estimate (log intensity, higher = more binding, comparable within an allelic series).

**Q.** What about the binding signal (HOXC9 [20]) of the same sequence?
**A.** Its binding signal is 12.5 upbm affinity estimate (log intensity, higher = more binding, comparable within an allelic series).

**Q.** And the binding signal (HOXC9 [21])?
**A.** Its binding signal is 10.8 upbm affinity estimate (log intensity, higher = more binding, comparable within an allelic series).

**Q.** And the binding signal (HOXA4 [22])?
**A.** The binding signal was 11.4 upbm affinity estimate (log intensity, higher = more binding, comparable within an allelic series).

**Q.** What about the binding signal (HOXB6 [23]) of the same sequence?
**A.** The binding signal was 11.7 upbm affinity estimate (log intensity, higher = more binding, comparable within an allelic series).

**Q.** Which results are given for CCGGGAGG?
**A.** binding signal (VENTX [1]): 8.1 upbm affinity estimate (log intensity, higher = more binding, comparable within an allelic series); binding signal (HOXC9 [17]): 9.54 upbm affinity estimate (log intensity, higher = more binding, comparable within an allelic series); binding signal (VENTX [3]): 7.94 upbm affinity estimate (log intensity, higher = more binding, comparable within an allelic series); binding signal (VENTX [7]): 8.13 upbm affinity estimate (log intensity, higher = more binding, comparable within an allelic series); binding signal (HOXC9 [19]): 9.63 upbm affinity estimate (log intensity, higher = more binding, comparable within an allelic series); binding signal (HOXC9 [20]): 9.49 upbm affinity estimate (log intensity, higher = more binding, comparable within an allelic series); binding signal (VAX1 [24]): 7.03 upbm affinity estimate (log intensity, higher = more binding, comparable within an allelic series); binding signal (HOXC9 [21]): 9.7 upbm affinity estimate (log intensity, higher = more binding, comparable within an allelic series); binding signal (VAX1 [25]): 7.12 upbm affinity estimate (log intensity, higher = more binding, comparable within an allelic series); binding signal (VAX1 [26]): 7.11 upbm affinity estimate (log intensity, higher = more binding, comparable within an allelic series)

**Q.** Which binding signal (VENTX [1]) does the source give for CCCCCTGC here?
**A.** Its binding signal is 8.15 upbm affinity estimate (log intensity, higher = more binding, comparable within an allelic series).

**Q.** What about the binding signal (HOXA4 [27]) of the same sequence?
**A.** Its binding signal is 9.55 upbm affinity estimate (log intensity, higher = more binding, comparable within an allelic series).

**Q.** And the binding signal (VENTX [3])?
**A.** The binding signal was 8.15 upbm affinity estimate (log intensity, higher = more binding, comparable within an allelic series).

**Q.** And the binding signal (VENTX [7])?
**A.** The binding signal was 8.11 upbm affinity estimate (log intensity, higher = more binding, comparable within an allelic series).

**Q.** What about the binding signal (HOXA4 [28]) of the same sequence?
**A.** The binding signal was 9.45 upbm affinity estimate (log intensity, higher = more binding, comparable within an allelic series).

**Q.** What about the binding signal (HOXD13 [29]) of the same sequence?
**A.** Its binding signal is 9.12 upbm affinity estimate (log intensity, higher = more binding, comparable within an allelic series).

**Q.** And the binding signal (NKX2-6 [30])?
**A.** Its binding signal is 8.96 upbm affinity estimate (log intensity, higher = more binding, comparable within an allelic series).

**Q.** What about the binding signal (HOXD13 [31]) of the same sequence?
**A.** The binding signal was 9.26 upbm affinity estimate (log intensity, higher = more binding, comparable within an allelic series).

**Q.** What about the binding signal (HOXA4 [32]) of the same sequence?
**A.** The binding signal was 9.54 upbm affinity estimate (log intensity, higher = more binding, comparable within an allelic series).

**Q.** And the binding signal (HOXD13 [33])?
**A.** Its binding signal is 9.34 upbm affinity estimate (log intensity, higher = more binding, comparable within an allelic series).

**Q.** What about the binding signal (NKX2-6 [34]) of the same sequence?
**A.** The binding signal was 8.92 upbm affinity estimate (log intensity, higher = more binding, comparable within an allelic series).

**Q.** And the binding signal (HOXA4 [22])?
**A.** The binding signal was 9.59 upbm affinity estimate (log intensity, higher = more binding, comparable within an allelic series).

**Q.** How did the binding signal (VENTX [1]) turn out when CCAGGGCC was run?
**A.** The binding signal was 8.11 upbm affinity estimate (log intensity, higher = more binding, comparable within an allelic series).

**Q.** And the binding signal (HOXA4 [27])?
**A.** Its binding signal is 9.65 upbm affinity estimate (log intensity, higher = more binding, comparable within an allelic series).

**Q.** And the binding signal (VENTX [3])?
**A.** Its binding signal is 8.27 upbm affinity estimate (log intensity, higher = more binding, comparable within an allelic series).

**Q.** And the binding signal (VENTX [7])?
**A.** Its binding signal is 8.19 upbm affinity estimate (log intensity, higher = more binding, comparable within an allelic series).

**Q.** And the binding signal (HOXA4 [28])?
**A.** Its binding signal is 9.71 upbm affinity estimate (log intensity, higher = more binding, comparable within an allelic series).

**Q.** What about the binding signal (HOXA4 [32]) of the same sequence?
**A.** Its binding signal is 9.79 upbm affinity estimate (log intensity, higher = more binding, comparable within an allelic series).

**Q.** And the binding signal (HOXA4 [22])?
**A.** The binding signal was 9.73 upbm affinity estimate (log intensity, higher = more binding, comparable within an allelic series).
